Measurements: PubChem BioAssay AID430 (Sanford-Burnham Center for Chemical Genomics, 2006)
The campaign covered roughly 63,000 compounds. About 1,100 (1.7%) were called active. Cut-off read from the data, not from the text of the source: active = cytotoxicity above about 50%; inactive = the rest. The sample as a whole holds a higher share of actives than the screen did. Entries with a potency or affinity are not part of this list.

assay: HPDE-C7 pancreatic duct cell viability loss – fluorescence, HTS (AID 430); settings: HPDE-C7 pancreatic duct cells viability, at 10 µM, hits give high values;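 note: cells exposed to compound for 48 hours before viability readout; 0% = vehicle and 100% = reference cytotoxic drug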

SMILES	cytotoxicity
O=c1cc(CO)oc(C(Nc2ccccn2)c2ccccc2F)c1O (configuration not stated)	-3.3% (inactive)
COc1ccc(-c2nc(N)ncc2-c2csc(C)n2)c(O)c1	-25% (inactive)
COc1cccc(C(=O)N2CCN(c3ncccn3)CC2)c1	1.5% (inactive)
COc1cc(OC)nc(NC(=O)COC(=O)C2CCCCC2)n1	8.7% (inactive)
C(=C\c1ccccc1)/CSc1nnc(-c2ccccn2)n1Cc1ccco1	33.9% (inactive)
Cc1ccc2[nH]c3c(c2c1)CCc1cn[nH]c1-3	43.6% (inactive)
CCOC(=O)c1ccc(Oc2nc(NC)nc(SC)n2)cc1	-15.9% (inactive)
CCOC(=O)c1oc2cc(O)c(CC)cc2c(=O)c1-c1ccc2c(c1)OCCO2	0.2% (inactive)
Cc1c(S(=O)(=O)N2CCN(c3cccc(C(F)(F)F)c3)CC2)c(=O)n(C)c(=O)n1C	5.2% (inactive)
O=S(=O)(NCC1CCCO1)c1cccc2nsnc12 (configuration not stated)	-2.4% (inactive)
CCN(CC)S(=O)(=O)c1ccc(-c2nnc(SCC(=O)c3ccc(OC)cc3)o2)cc1	-7.3% (inactive)
CC1CCCN(c2nc3ccccc3nc2C(C#N)S(=O)(=O)c2ccccc2)C1 (configuration not stated)	52.3% (active)
Cc1cc(=O)[nH]c(SCc2cccc(Br)c2)n1	2.7% (inactive)
Cc1ccc(C(=O)NCCn2cc(SCC(=O)Nc3nnc(C)s3)c3ccccc32)cc1	-2% (inactive)
CN(Cc1nnc(SCC(=O)NCCc2ccccc2)n1C)S(=O)(=O)c1ccccc1	-11.2% (inactive)
C=CCSC1=C(C#N)C(c2ccccc2Cl)CC(=O)N1 (configuration not stated)	-33.8% (inactive)
Brc1cnn(-c2nc(N3CCOCC3)nc(N3CCOCC3)n2)c1	5.8% (inactive)
Cc1ccc(C2c3c(-c4ccccc4O)n[nH]c3C(=O)N2Cc2ccncc2)cc1 (configuration not stated)	-3.9% (inactive)
COc1nc(Nc2nc3ccccc3c(=O)[nH]2)nc2ccc(C)cc12	86.7% (active)
O=C(OC1CCOC1=O)c1ccc(S(=O)(=O)N2CCCCCC2)cc1 (configuration not stated)	-10.6% (inactive)
O=C(COC(=O)C1CCN(C(=O)c2ccc(Cl)cc2)CC1)c1ccco1	1.1% (inactive)
CCOC(=O)N1CCN(CC(=O)Nc2c(C(=O)OC)[nH]c3cccc(Cl)c23)CC1	-17.3% (inactive)
O=C(Cc1cn2ccsc2n1)Nc1cccc2cnccc12	11.4% (inactive)
Cc1cccc(NC2=NC3(CCCCC3)N=C(N)N2)c1C	-3.7% (inactive)
O=C(CSc1nnc(-c2cccs2)o1)N1CCOCC1	-10.3% (inactive)
COc1ccc(CNC(=O)c2cc(-c3ccccc3OC)on2)cc1	-1.1% (inactive)

SMILES	cytotoxicity
O=C(c1cccs1)N(Cc1cccc(Cl)c1)C1CCS(=O)(=O)C1 (configuration not stated)	-4.1% (inactive)
O=S1(=O)C=C(Sc2nnc(-c3ccccc3)o2)c2ccccc21	47.8% (inactive)
COC(=O)Cc1ccc(NC(=O)c2ccc(Br)o2)cc1	-2.2% (inactive)
COc1ccc(NC2=NC3(CCCCC3)N=C(N)N2)cc1	4.1% (inactive)
COc1ccccc1-n1c(SCC(=O)NC(C)(C)C)nnc1-c1ccco1	3.2% (inactive)
Cc1cccc(N2CCN(C(=O)C3CCCN(S(=O)(=O)c4c(C)noc4C)C3)CC2)c1C (configuration not stated)	-2% (inactive)
CC1=C(C(=O)OCc2ccccc2)C(c2ccc(C)o2)C2=C(CCCC2=O)N1 (configuration not stated)	54.4% (active)
Cn1nnnc1Sc1nc(-c2cccnc2)nc2ccccc12	99.3% (active)
O=C(CN1CCN(c2ccccn2)CC1)N1c2ccccc2Sc2ccc(C(F)(F)F)cc21	22.1% (inactive)
Cc1ccc(C(=O)Nc2ncc(Cc3ccccc3)s2)o1	31.4% (inactive)
CCOC(=O)C1CCCN(CC(=O)NC2=Nc3ccccc3N=C(C)C2c2ccccc2)C1 (configuration not stated)	3.8% (inactive)
COc1ccc(C(=O)OCCN2C(=O)c3ccccc3C2=O)cc1	-2.8% (inactive)
O=C(CCn1c(=O)[nH]c2ccccc2c1=O)N1CCN(c2cccc(C(F)(F)F)c2)CC1	-11.5% (inactive)
Cc1ccccc1Cc1c(C)nc2nc(SCC(=O)NCc3ccco3)nn2c1C	12% (inactive)
CCCOCCOC(=O)c1[nH]c2c(c1C)C(=O)CC(c1cc(OC)ccc1OC)C2 (configuration not stated)	60.7% (active)
Cc1cc(=O)[nH]c(SCc2nc3ccccc3s2)n1	57% (active)
CN(C)CCCN1c2ccccc2CCc2ccc(Cl)cc21	31.8% (inactive)
CCN(Cc1ccccc1)S(=O)(=O)c1ccc(C(=O)Nc2nnc(C3CC3)o2)cc1	4.1% (inactive)
O=C(Nc1ccccc1N1CCCC1)c1ccco1	3.9% (inactive)
C=C(C)COc1ccc(-c2ncncc2Oc2ccc(OC)cc2)c(O)c1	1.9% (inactive)
COc1ccccc1Nc1nc2ccccc2n1C	-9% (inactive)
Cc1nc2oc3c(NCC4CCCO4)ncnc3c2c2c1COC(C)(C)C2 (configuration not stated)	-3.9% (inactive)
COC(=O)CSc1nnc(CSc2nc(C)cc(C)n2)n1Cc1ccco1	-2.1% (inactive)
CCCc1nc(SCC(=O)N2CCN(c3ccccc3)CC2)c2c(=O)n(C)c(=O)n(C)c2n1	0% (inactive)
COc1ccc2c(c1)c(C(O)CN1CCC3(CC1)OCCO3)c(C)n2C (configuration not stated)	9% (inactive)
Nc1ccc(N2CCCCC2)cc1N1CCCCC1	37% (inactive)

SMILES	cytotoxicity
COc1ccc(C(=O)c2coc3ccc(O)c(CN4CCCCC4)c23)cc1	14.9% (inactive)
COc1ccc2nc(NCc3ccccc3)[nH]c2c1	39.1% (inactive)
CCCCN(CC)S(=O)(=O)c1ccc(C(=O)Nc2nnc(-c3cccs3)o2)cc1	49% (inactive)
CSc1cccc(-n2cc(-c3ccc4c(c3)OCO4)[nH]c2=O)c1	52.8% (active)
Cn1c(=O)c2cn(-c3ccc4c(c3)OCCO4)cc2n(C)c1=O	-24.9% (inactive)
CCOC(=O)N1CCN(C(=O)c2ccc3c(=O)n(Cc4ccc(OC)cc4)c(=S)[nH]c3c2)CC1	-14.8% (inactive)
CC1(C)CC(=O)C=C(Nc2cccc(O)c2)C1	1.7% (inactive)
COc1cccc(OCc2nc3ncc(Br)cc3[nH]2)c1	61.9% (active)
O=C(NCc1ccco1)C(c1ccncc1)N(CCC1=CCCCC1)C(=O)Cn1nnc2ccccc21 (configuration not stated)	1.6% (inactive)
N#Cc1nc(-c2ccc(F)cc2)oc1NCc1ccccc1	-17.1% (inactive)
CCOC(=O)c1ccc2nc(NC(=O)C(C)C)sc2c1	-3.3% (inactive)
CCSc1nc(N)c2c3c(sc2n1)CN(C)CC3	-22% (inactive)
CCc1c(C)sc(NC(=O)c2cccs2)c1C(=O)OC(C)C	58.9% (active)
Cc1cc(C(=O)Nc2nc3c(s2)CCCC3)cs1	-5.9% (inactive)
COc1ccccc1C(=O)Oc1cc(N)n(S(=O)(=O)c2ccc(C)cc2)n1	-1.2% (inactive)
CCOC(=O)N1CCN(Cc2nc3c(c(=O)[nH]c(=O)n3C)n2Cc2cc(C)ccc2C)CC1	-12.2% (inactive)
CCOc1ccc(N(CC(=O)NC(C)(C)C)S(=O)(=O)c2c(C)noc2C)cc1	-7.4% (inactive)
COc1ccc(Oc2cn[nH]c2-c2ccc(O)cc2O)cc1	9.4% (inactive)
Nc1nonc1-c1nc2ccccc2n1Cc1ccccc1	-38.3% (inactive)
Cc1cc(C(=O)N2CCN(Cc3ccc4c(c3)OCO4)CC2)on1	0.3% (inactive)
O=C(NCCn1cccc1)c1cccc2ccccc12	1.3% (inactive)
OCCNc1ncnc2c1c(-c1ccccc1)c(-c1ccccc1)n2Cc1ccco1	37.5% (inactive)
CC(=O)N1CCc2cc(S(=O)(=O)NCCN3CCC(C)CC3)ccc21	2.7% (inactive)
COc1cc(OC)cc(-n2c3nc4ccccc4nc3c3c(=O)n(CC4CCCO4)cnc32)c1 (configuration not stated)	-11.1% (inactive)
CCOC(=O)c1ccc(-n2c(=O)[nH]c3ccccc3c2=O)cc1	-12.3% (inactive)
Nc1nonc1C(=O)NCCNC(=O)c1ccccc1F	-4.8% (inactive)

SMILES	cytotoxicity
c1ccc2c(c1)oc1c(N3CCN(Cc4ccc5c(c4)OCO5)CC3)ncnc12	8.4% (inactive)
Cc1ccc(CCNC(=O)c2coc3nc4ccccc4nc23)cc1	27.6% (inactive)
O=C(NCCCN1CCOCC1)c1c(F)cccc1F	18.7% (inactive)
O=S(=O)(CCN1CCN(C(c2ccccc2)c2ccccc2)CC1)C(F)(F)F	-0.3% (inactive)
CCCNC(=O)c1ccccc1NS(=O)(=O)c1ccc2c(c1)OCCO2	14.8% (inactive)
Cc1ccc(NC(=O)C2CCCN2S(=O)(=O)c2ccc(F)cc2)c(C)c1 (configuration not stated)	-6.1% (inactive)
O=C1c2oc3ccc(F)cc3c(=O)c2C(c2ccccc2)N1CC1CCCO1 (configuration not stated)	-14.4% (inactive)
Cc1ccc(S(=O)(=O)NCCCN2CCOCC2)cc1C	-25% (inactive)
CSc1ccc(NC(=O)CC(C)=O)cc1	-11.5% (inactive)
COc1cc(OC)cc(C(=O)Nc2ccccc2N2CCOCC2)c1	-3.9% (inactive)
O=c1c(-c2ccccc2)coc2c(CN3CCCC3)c(O)ccc12	5.3% (inactive)
Oc1ccc2c(c1)oc1cc(O)ccc12	56.4% (active)
N#Cc1ccsc1NC(=O)CSc1ncn[nH]1	-0.1% (inactive)
O=C1CC(c2ccco2)CC(O)=C1C=Nc1cc(Cl)ccc1O (configuration not stated)	55.5% (active)
COc1ccc(CNCC(=O)Nc2cc(C)nn2-c2nc(C)cc(C)n2)cc1OC	52.9% (active)
COc1cc(CNc2ccc(C)c(C)c2)cc(OC)c1OC	46.9% (inactive)
O=C(CSc1nnc(-c2ccco2)o1)NC(=O)C1COc2ccccc2O1 (configuration not stated)	-12.2% (inactive)
COc1ccc(-c2noc(C3CCCN(C(=O)c4cccs4)C3)n2)cc1 (configuration not stated)	-9% (inactive)
CSC1=C(C#N)C2(CCCC2)C(C#N)=C(N)N1	22.6% (inactive)
COc1ccc(-c2noc(-c3ccccc3Cl)n2)cc1OC	0.6% (inactive)
O=C(O)C1C2CCC(O2)C1C(=O)NCCC1=CCCCC1 (configuration not stated)	21.4% (inactive)
COc1cccc(-c2nc(CS(=O)CC(=O)NC3CC3)c(C)o2)c1 (configuration not stated)	-3% (inactive)
Cc1cc(C)c2[nH]c(=O)c(CN(Cc3ccc4c(c3)OCO4)Cc3nnnn3C3CCCC3)cc2c1	14.9% (inactive)
COc1ccc(C(=O)Oc2ccc(C(C)=O)cc2)c(OC)c1	13.4% (inactive)
